“And” between values parts separate entries of the source, which are not always exact repeats. Identical values can stand only once. Some compounds were tested as several samples or in several runs, with calls that do not always agree. The source made the active and inactive calls. How the source made its calls: active means hit-call score of the fitted dose curve at least 0.9, where 1 is the maximum; inactive means score below 0.9.
Experiments:
[1] = BSK_hDFCGF_SRB: Viability Assessment in the BioMAP Diversity Plus: hDFCGF Assay (AID 2283061); details: primary human foreskin fibroblasts;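 further: cells exposed to compound for 24 h before the read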
Procedure, shortened: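 Human foreskin primary fibroblasts were treated with compound and assessed 24 h after dosing. Total protein was measured by sulforhodamine B staining (0.1% SRB after 10% TCA fixation, 560 nm read) as a cytotoxicity marker, with bidirectional fitting against DMSO baseline.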

[2] = read-out: TIMP metallopeptidase inhibitor 1 (TIMP1), TIMP1 (gene 7076); assay: BSK_hDFCGF_TIMP1: BioMAP Diversity Plus: hDFCGF Assay for TIMP metallopeptidase inhibitor 1 (TIMP1) Biomarker Activity (AID 2283062); details: primary human foreskin fibroblasts; actives raise or lower the signal
Procedure, shortened: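 Primary human foreskin fibroblasts in the hDFCGF system were dosed with compound for 24 h, then TIMP-1 was measured by ELISA. Activity was fitted bidirectionally relative to DMSO control; parallel SRB staining assessed cytotoxicity.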

[3] = read-out: Monokine induced gamma interferon (MIG), CXCL9 (gene 4283); assay: BSK_hDFCGF_MIG: BioMAP Diversity Plus: hDFCGF Assay for Monokine induced gamma interferon (MIG) Biomarker Activity (AID 2283063); details: primary human foreskin fibroblasts; actives raise or lower the signal
Procedure, shortened: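 ELISA read-out of MIG from primary human dermal fibroblasts 24 h post-dosing. Gain or loss of signal fitted bidirectionally, DMSO as baseline.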

[4] = read-out: Vascular cell adhesion molecule 1 (VCAM1), VCAM1 (gene 7412); assay: BSK_hDFCGF_VCAM1: BioMAP Diversity Plus: hDFCGF Assay for Vascular cell adhesion molecule 1 (VCAM1) Biomarker Activity (AID 2283065); details: primary human foreskin fibroblasts; actives raise or lower the signal;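 on AC50: VCAM-1 protein level quantified by ELISA after 24 h chemical exposure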
Procedure, shortened: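 Primary human foreskin fibroblasts (hDFCGF system) were dosed with chemical and VCAM-1 was measured by ELISA 24 h later. Bidirectional curve fitting used DMSO as negative control and activity baseline.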

[5] = read-out: Plasminogen activator inhibitor-1 (PAI1), SERPINE1 (gene 5054); assay: BSK_hDFCGF_PAI1: BioMAP Diversity Plus: hDFCGF Assay for Plasminogen activator inhibitor-1 (PAI1) Biomarker Activity (AID 2283066); details: primary human foreskin fibroblasts; actives raise or lower the signal
Procedure, shortened: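 Fibroblasts from human foreskin were treated with test chemical. After 24 h, PAI-1 was measured by ELISA. Activity was fitted in both directions relative to DMSO.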

[6] = read-out: Intercellular Adhesion Molecule 1 (ICAM1), ICAM1 (gene 3383); assay: BSK_KF3CT_ICAM1: BioMAP Diversity Plus: KF3CT Assay for Intercellular Adhesion Molecule 1 (ICAM1) Biomarker Activity (AID 2283067); details: primary human keratinocytes with fibroblasts; actives raise or lower the signal
Procedure, shortened: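 Human keratinocyte plus foreskin fibroblast primary co-culture was exposed to chemical for 24 h. ICAM-1 was then quantified by ELISA, and the data were fit bidirectionally against DMSO as the negative control and baseline.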

[7] = read-out: Interferon-gamma inducible Protein 10 (IP10), CXCL10 (gene 3627); assay: BSK_KF3CT_IP10: BioMAP Diversity Plus: KF3CT Assay for Interferon-gamma inducible Protein 10 (IP10) Biomarker Activity (AID 2283068); details: primary human keratinocytes with fibroblasts; actives raise or lower the signal
Procedure, shortened: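 Signal is secreted/surface IP-10 by ELISA in a human primary skin co-culture of keratinocytes and foreskin fibroblasts, taken 24 h post-dosing; DMSO served as negative control.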

[8] = read-out: Interleukin-1 alpha (IL1a), IL1A (gene 3552); assay: BSK_KF3CT_IL1a: BioMAP Diversity Plus: KF3CT Assay for Interleukin-1 alpha (IL1a) Biomarker Activity (AID 2283070); details: primary human keratinocytes with fibroblasts; actives raise or lower the signal
Procedure, shortened: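 IL-1a was detected by ELISA 24 h after chemical treatment of a co-culture of human skin keratinocytes and foreskin fibroblasts. Gain or loss of signal was fitted against the DMSO baseline.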

[9] = read-out: Matrix Metallopeptidase 1 (MMP1), MMP1 (gene 4312); assay: BSK_hDFCGF_MMP1: BioMAP Diversity Plus: hDFCGF Assay for Matrix Metallopeptidase 1 (MMP1) Biomarker Activity (AID 2283064); details: primary human foreskin fibroblasts; actives raise or lower the signal
Procedure, shortened: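 MMP1 levels quantified by ELISA 24 h after dosing human dermal fibroblast cultures, with parallel SRB total-protein staining for overt cytotoxicity. Data fitted in both directions against DMSO baseline.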

[10] = BSK_KF3CT_SRB: Viability Assessment in the BioMAP Diversity Plus: KF3CT Assay (AID 2283069); details: primary human keratinocytes with fibroblasts
Procedure, shortened: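 Cytotoxicity was gauged by SRB staining (0.1% SRB, 10% TCA fixation, 560 nm) of parallel cultures at 24 h. The cells were primary human skin keratinocytes co-cultured with fibroblasts, and activity was fitted in both directions against DMSO.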

Measured: AC50

N=C(N)c1ccc(OCCCCCOc2ccc(C(=N)N)cc2)cc1
active: [1] 25.8 µM | [2] 27.2 µM | [4] 28.1 µM | [5] 28.5 µM
inactive: [3] | [6] | [7] | [8]

COc1cccc(O)c1
inactive: [1] | [2] | [3] | [9] | [6] | [7] | [10] | [8]

O=C(O)CCC(F)(F)C(F)(F)C(F)(F)C(F)(F)C(F)(F)F
active: [9] 13.8 µM
inactive: [1] | [2] | [9] | [4] | [6] | [7] | [8]

OCCN1CN(CCO)CN(CCO)C1
active: [3] 20 µM | [6] 20 µM | [8] 5.9 µM
inactive: [1] | [2] | [9] | [7]

C=CC(=C)CC/C=C(\C)CCC=C(C)C
inactive: [1] | [2] | [9] | [4] | [6] | [7] | [8]

Oc1c(Cl)cc(Cl)cc1Sc1cc(Cl)cc(Cl)c1O
active: [1] 1.67 µM and 1.78 µM | [2] 2.06 µM and 1.74 µM | [9] 2.14 µM and 2.37 µM | [4] 1.43 µM and 1.52 µM | [6] 3.11 µM and 3.28 µM | [7] 2.75 µM and 2.98 µM | [8] 2.22 µM and 2.17 µM

CS(=O)(=O)c1ccc([C@@H](CC2CCCC2)C(=O)Nc2cnccn2)cc1Cl
inactive: [1] | [2] | [9] | [4] | [6] | [7] | [8]
active: [5] 20 µM

COCN(COC)c1nc(N(COC)COC)nc(N(COC)COC)n1
inactive: [1] | [2] | [3] | [9] | [5] | [6] | [7] | [8]

O=C(CC(=O)C(F)(F)C(F)(F)C(F)(F)F)c1cccs1
active: [9] 7.77 µM
inactive: [1] | [2] | [9] | [4] | [5] | [6] | [7] | [10] | [8]

CN(C)CCOC(c1ccccc1)c1ccccc1
inactive: [1] | [2] | [9] | [4] | [6] | [7] | [8]

O=C(O)CCC(F)(F)C(F)(F)C(F)(F)C(F)(F)C(F)(F)C(F)(F)F
inactive: [1] | [2] | [3] | [9] | [5] | [6] | [7] | [10] | [8]

Cc1ccc(N=Nc2c(O)ccc3ccccc23)c(C)c1
inactive: [1] | [2] | [3] | [9] | [6] | [7] | [10] | [8]
active: [4] 5.25 µM

Oc1cc2ccccc2cc1O
inactive: [1] | [2] | [3] | [9] | [6] | [7] | [8]

CCCCCCCCCCCCCCC
inactive: [1] | [2] | [3] | [9] | [5] | [6] | [7] | [8]

C=COC(=O)C(C)(C)CCCCCC
active: [1] 37.5 µM | [2] 28.5 µM | [3] 35 µM | [9] 3.97 µM | [5] 30.3 µM | [6] 37.2 µM | [7] 34.7 µM | [8] 30.9 µM

O=C1NS(=O)(=O)c2ccccc21
inactive: [1] | [2] | [9] | [4] | [6] | [7] | [10] | [8]

CCCCCCCCCCCCCCCCCC[N+](C)(C)Cc1ccccc1
active: [1] 0.556 µM | [2] 0.553 µM | [3] 1.86 µM | [9] 3.93 µM | [4] 0.715 µM | [6] 5.58 µM | [7] 2.54 µM | [10] 2.62 µM | [8] 4.24 µM

CCOC(=O)CN[C@@H](C(=O)N1CC[C@H]1C(=O)NCc1ccc(/C(N)=N/O)cc1)C1CCCCC1
inactive: [1] | [2] | [9] | [4] | [6] | [7] | [10] | [8]

Cc1cccc2c1ccc1ccccc12
inactive: [1] | [2] | [3] | [9] | [5] | [6] | [7] | [8]

CC1=NN(c2ccccc2)C(=O)C1
inactive: [1] | [2] | [9] | [4] | [6] | [7] | [10] | [8]

Clc1ccc(Nc2nnc(Cc3ccncc3)c3ccccc23)cc1
inactive: [1] | [2] | [3] | [9] | [4] | [5] | [6] | [7] | [8]

CC(=O)Nc1ccc(O)cc1
inactive: [1] | [2] | [3] | [9] | [6] | [7] | [8]

CCC(C)c1ccccc1O (stereo not given)
inactive: [1] | [2] | [3] | [9] | [4] | [6] | [7] | [8]

C[C@]12CC[C@@H]3c4ccc(O)cc4CC[C@H]3[C@@H]1C[C@@H](O)[C@@H]2O
inactive: [1] | [2] | [3] | [9] | [6] | [7] | [8]

O=S(=O)(O)C(F)(F)C(F)(F)C(F)(F)C(F)(F)C(F)(F)C(F)(F)C(F)(F)C(F)(F)C(F)(F)C(F)(F)F
inactive: [2] | [3] | [9] | [7] | [10] | [8]
active: [1] 8.49 µM and 8.79 µM | [2] 11.5 µM | [6] 6.49 µM and 3.75 µM

Source: PubChem BioAssay (EPA / NIEHS)
